Assay [1] in a line: qHTS assay to identify small molecule antagonists of the thyroid receptor (TR) signaling pathway (AID 743065). Note: series mostly up to about 70 µM; nearly all actives have a fitted effect of over 55% in size. A digest of the protocol:
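GH3.TRE-Luc rat pituitary cells carrying two TR response elements driving luciferase were plated for 4 h, given compound plus 1 nM T3 (final), and incubated 23.5 h at 37 C. ONE-Glo luminescence measured reporter inhibition; CellTiter-Fluor fluorescence tracked cytotoxicity.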
(qHTS replaces the single test concentration by a dilution series.)

For assay [2], the system named is thyroid hormone receptor (rat, GH3 cells). Put plainly: qHTS assay to identify small molecule agonists of the thyroid receptor (TR) signaling pathway (AID 743066; calls by dose curve).
Assay [3] has as its target Estrogen receptor (Homo sapiens) (UniProt P03372). The assay can be described thus: qHTS assay to identify small molecule antagonists of the estrogen receptor alpha (ER-alpha) signaling pathway (AID 743069; active = well fitted curve in the direction sought with a large enough effect in the signal ratio in the repeat runs, not every such curve was filed as active; the % refers to the signal ratio). Summed up: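 Estradiol-stimulated ER-alpha-UAS-bla HEK293 cells, 18 hr compound exposure at 37C. LiveBLAzer B/G substrate, 2 hr RT, fluorescence read.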
Assay [4] is described as follows: qHTS assay to identify small molecule antagonists of the estrogen receptor alpha (ER-alpha) signaling pathway - cell viability counter screen (AID 743074; calls by dose curve;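 note: HEK293 cells carrying ER-alpha-UAS-bla reporter stimulated with 17beta-estradiol; nearly all actives have a fitted effect of over 45% in size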).
Assay [5] has as its target Estrogen receptor (Homo sapiens) (UniProt P03372). The assay can be described thus: qHTS assay to identify small molecule agonists of the estrogen receptor alpha (ER-alpha) signaling pathway (AID 743075; calls by dose curve;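 note: HEK293 GripTite cells with ER-alpha and UAS-driven beta-lactamase reporter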).
Assay [6] has the same target. The assay can be described thus: qHTS assay to identify small molecule agonists of the estrogen receptor alpha (ER-alpha) signaling pathway using the BG1 cell line (AID 743079). Note: nearly all actives have a fitted effect of over 20% in size.
Assay [7] is described as follows: qHTS assay to identify small molecule antagonists of the estrogen receptor alpha (ER-alpha) signaling pathway using the BG1 cell line (AID 743080; calls by dose curve;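 note: BG1 cells stimulated with 17beta-estradiol alongside compound; series mostly up to about 70 µM; nearly all actives have a fitted effect of over 25% in size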). Summed up:
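After 5 days in phenol-red-free 10% charcoal-stripped FBS medium, BG1-Luc-4E2 cells were seeded, left 24 h at 37 C, co-treated with compounds and 17beta-estradiol for 21.5 h, then assayed for viability and luciferase.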

A short description of assay [8]: qHTS assay to identify small molecule antagonists of the estrogen receptor alpha (ER-alpha) signaling pathway using the BG1 cell line - cell viability counter screen (AID 743081).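 Note: compound given together with 17beta-estradiol as the ER stimulus; series mostly up to about 70 µM; nearly all actives have a fitted effect of over 45% in size.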
Assay [9] addresses Aromatase (Homo sapiens) (UniProt P11511). The assay can be described thus: qHTS assay to identify aromatase inhibitors (AID 743083). Note: series mostly up to about 70 µM; nearly all actives have a fitted effect of over 55% in size.
Assay [10] is described as follows: qHTS assay to identify aromatase inhibitors - cell viability counter screen (AID 743084).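 Note: cells stimulated with testosterone during compound exposure; nearly all actives have a fitted effect of over 55% in size.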
For assay [11], the target named is Aryl hydrocarbon receptor (Homo sapiens) (UniProt P35869). The assay can be described thus: qHTS assay to identify small molecule that activate the aryl hydrocarbon receptor (AhR) signaling pathway (AID 743085).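 Note: HG2L7.5c1 human HepG2 liver cells with stably integrated DRE-driven firefly reporter; series mostly up to about 70 µM; nearly all actives have a fitted effect of over 15% in size.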 A digest of the protocol:
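24 h compound exposure, 37C, HepG2-derived HG2L7.5c1 cells with DRE-responsive luciferase. Readouts: fluorescence viability, then luminescence at room temperature after 30 min.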

Assay [12] is described as follows: qHTS assay to identify small molecule that activate the aryl hydrocarbon receptor (AhR) signaling pathway - cell viability counter screen (AID 743086).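 Note: HepG2 liver cells carrying the AhR DRE luciferase reporter; series mostly up to about 70 µM; nearly all actives have a fitted effect of over 45% in size.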 Summed up: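 HepG2-AhR-luc (HG2L7.5c1) cells, 4000/well, were preincubated 5 h at 37C, exposed to compound in qHTS format for 24 hr at 37C, then given CellTiter-Fluor for 30 min; viability was read as fluorescence in the reporter wells.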

Assay [13] concerns the target Peroxisome proliferator-activated receptor gamma (Homo sapiens) (UniProt P37231). The assay can be described thus: qHTS assay to identify small molecule agonists of the peroxisome proliferator-activated receptor gamma (PPARg) signaling pathway (AID 743094; active = well fitted activation curve with a large enough effect in the signal ratio in the repeat runs, not every such curve was filed as active; the % refers to the signal ratio; note: potency is the fitted concentration of half-maximal effect). Summed up: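 Quantitative HTS agonist mode: stable HEK293H line with UAS-beta-lactamase reporter under PPARg control, 17 h compound exposure at 37C, fluorescence after 1 h FRET substrate loading at room temperature.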

For assay [14] the target is unchanged. The assay can be described thus: qHTS assay to identify small molecule antagonists of the peroxisome proliferator-activated receptor gamma (PPARg) signaling pathway (AID 743191; calls by dose curve; note: series mostly up to about 63 µM; nearly all actives have a fitted effect of over 30% in size). Summed up:
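GeneBLAzer PPARg UAS-bla HEK293H cells carrying a UAS-driven beta-lactamase reporter were plated at 3000 cells/well, preincubated 5 h at 37C, then given compound for 17 h at 37C; LiveBLAzer B/G FRET substrate was read after 1 h at room temperature.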

Assay [15] is described as follows: qHTS assay to identify small molecule antagonists of the peroxisome proliferator-activated receptor gamma (PPARg) signaling pathway - cell viability counter screen (AID 743194). Note: nearly all actives have a fitted effect of over 55% in size. A digest of the protocol:
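PPARg-UAS-bla HEK293H cells were plated, rested 5 h at 37 C, then treated with compounds plus rosiglitazone (50 nM final) for 17 h at 37 C; viability was then read by CellTiter-Glo luminescence after 30 min at room temperature.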

Assay [16] can be described thus: qHTS assay for small molecule agonists of the antioxidant response element (ARE) signaling pathway (AID 743202; active = well fitted activation curve with a large enough effect in the signal ratio in the repeat runs, not every such curve was filed as active; the % refers to the signal ratio). A digest of the protocol:
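Compounds delivered in DMSO to ARE-bla HepG2 cells (2,000 cells/well, pre-incubated 5 h) and left 16 h at 37 C. LiveBLAzer B/G FRET substrate then added for 2 h at RT before fluorescence reading.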

The nature of assay [17]: qHTS assay for small molecule agonists of the antioxidant response element (ARE) signaling pathway - cell viability counter screen (AID 743203; calls by dose curve; note: nearly all actives have a fitted effect of over 55% in size). Summed up: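 Seeded at 2,000 cells/well, ARE-bla HepG2 cells were incubated 5 hrs before compound addition. After 16 hrs of treatment at 37C with 5% CO2, CellTiter-Glo reagent was added and luminescence read 30 min later.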
The nature of assay [18]: qHTS assay for small molecule activators of the heat shock response signaling pathway - cell viability counter screen (AID 743209). Note: nearly all actives have a fitted effect of over 50% in size. A digest of the protocol:
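First, HSE-bla HeLa cells were seeded at 1500 cells/well and kept overnight at 37 C. Next, compounds were pinned in and incubated 5 h. After the FRET substrate step, CellTiter-Glo was added and luminescence read 30 min later.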

A short description of assay [19]: qHTS assay for small molecule activators of the heat shock response signaling pathway (AID 743210; active = well fitted activation curve with a large enough effect in the signal ratio in the repeat runs, with a control signal flat, not every such curve was filed as active; the % refers to the signal ratio;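 note: HeLa cells with beta-lactamase reporter driven by heat shock elements; series mostly up to about 63 µM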). Summed up:
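Reporter gene assay: HeLa cells stably bearing an HSE-bla construct, compound treatment 5 h at 37 C, LiveBLAzer substrate 2.5 h at RT, fluorescence intensity.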

Assay [20] is described as follows: qHTS assay to identify small molecule agonists of the peroxisome proliferator-activated receptor delta (PPARd) signaling pathway - cell viability counter screen (AID 743211). Note: nearly all actives have a fitted effect of over 55% in size. Summed up: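 Luminescent ATP viability assay (CellTiter-Glo, 30 min RT) in UAS-bla HEK293H cells carrying the PPAR delta reporter construct, 3000 cells/well, after a 17 h compound treatment at 37 C.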

Records with an inconclusive call do not appear. Activity calls are given as the source filed them. Unless noted, calls come from the whole dose curve; as a rule, active = well fitted curve in the direction sought with a large enough effect in the repeat runs; inconclusive = weak or mixed curves; inactive = no such curve, though single readings can be large; an effect the other way counts as inactive or inconclusive.

Sequence of Estrogen receptor (Homo sapiens) (P03372 whole entry, looked up): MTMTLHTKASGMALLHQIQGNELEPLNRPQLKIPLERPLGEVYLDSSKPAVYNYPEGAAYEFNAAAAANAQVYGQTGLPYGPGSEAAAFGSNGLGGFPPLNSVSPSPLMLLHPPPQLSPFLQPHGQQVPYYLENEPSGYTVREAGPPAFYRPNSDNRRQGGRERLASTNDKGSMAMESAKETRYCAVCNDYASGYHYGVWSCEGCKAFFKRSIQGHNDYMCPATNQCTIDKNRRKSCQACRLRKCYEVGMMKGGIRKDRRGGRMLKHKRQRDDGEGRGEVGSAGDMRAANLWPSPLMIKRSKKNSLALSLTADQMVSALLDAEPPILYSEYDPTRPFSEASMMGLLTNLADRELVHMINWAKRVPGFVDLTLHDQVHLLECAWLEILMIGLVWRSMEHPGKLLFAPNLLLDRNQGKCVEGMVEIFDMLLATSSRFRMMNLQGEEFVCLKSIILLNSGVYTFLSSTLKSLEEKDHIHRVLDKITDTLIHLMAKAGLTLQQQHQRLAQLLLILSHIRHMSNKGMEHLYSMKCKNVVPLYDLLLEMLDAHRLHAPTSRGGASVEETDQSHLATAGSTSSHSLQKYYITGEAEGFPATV
Sequence of Aromatase (Homo sapiens) (P11511 whole entry, looked up): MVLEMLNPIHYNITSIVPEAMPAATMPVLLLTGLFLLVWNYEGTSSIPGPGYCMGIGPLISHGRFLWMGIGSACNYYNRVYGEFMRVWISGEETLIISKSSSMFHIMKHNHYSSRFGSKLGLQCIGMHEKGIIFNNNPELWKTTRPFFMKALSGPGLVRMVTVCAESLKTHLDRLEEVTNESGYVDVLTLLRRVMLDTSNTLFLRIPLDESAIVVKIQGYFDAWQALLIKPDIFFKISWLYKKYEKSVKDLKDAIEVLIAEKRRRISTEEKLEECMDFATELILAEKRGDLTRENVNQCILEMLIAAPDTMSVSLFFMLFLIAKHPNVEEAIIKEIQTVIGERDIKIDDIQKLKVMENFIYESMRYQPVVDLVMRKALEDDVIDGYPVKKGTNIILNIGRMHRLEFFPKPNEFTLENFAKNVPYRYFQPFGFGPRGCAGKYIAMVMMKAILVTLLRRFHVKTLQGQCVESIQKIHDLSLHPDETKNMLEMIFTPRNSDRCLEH
Sequence of Peroxisome proliferator-activated receptor gamma (Homo sapiens) (P37231 whole entry, looked up): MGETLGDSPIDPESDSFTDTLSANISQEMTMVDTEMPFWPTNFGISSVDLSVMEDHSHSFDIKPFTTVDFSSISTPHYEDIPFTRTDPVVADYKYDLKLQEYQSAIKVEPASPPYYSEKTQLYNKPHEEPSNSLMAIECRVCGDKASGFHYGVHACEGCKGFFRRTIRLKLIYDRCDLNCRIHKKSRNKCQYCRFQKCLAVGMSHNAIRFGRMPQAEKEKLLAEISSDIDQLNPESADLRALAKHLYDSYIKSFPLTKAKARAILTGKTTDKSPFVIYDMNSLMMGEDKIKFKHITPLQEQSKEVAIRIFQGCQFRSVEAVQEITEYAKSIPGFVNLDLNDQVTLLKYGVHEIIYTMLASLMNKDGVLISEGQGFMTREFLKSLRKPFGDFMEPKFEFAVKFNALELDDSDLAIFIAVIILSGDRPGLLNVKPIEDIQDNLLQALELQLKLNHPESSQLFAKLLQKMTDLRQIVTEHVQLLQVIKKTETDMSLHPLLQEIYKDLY
Sequence of Aryl hydrocarbon receptor (Homo sapiens) (P35869 whole entry, looked up): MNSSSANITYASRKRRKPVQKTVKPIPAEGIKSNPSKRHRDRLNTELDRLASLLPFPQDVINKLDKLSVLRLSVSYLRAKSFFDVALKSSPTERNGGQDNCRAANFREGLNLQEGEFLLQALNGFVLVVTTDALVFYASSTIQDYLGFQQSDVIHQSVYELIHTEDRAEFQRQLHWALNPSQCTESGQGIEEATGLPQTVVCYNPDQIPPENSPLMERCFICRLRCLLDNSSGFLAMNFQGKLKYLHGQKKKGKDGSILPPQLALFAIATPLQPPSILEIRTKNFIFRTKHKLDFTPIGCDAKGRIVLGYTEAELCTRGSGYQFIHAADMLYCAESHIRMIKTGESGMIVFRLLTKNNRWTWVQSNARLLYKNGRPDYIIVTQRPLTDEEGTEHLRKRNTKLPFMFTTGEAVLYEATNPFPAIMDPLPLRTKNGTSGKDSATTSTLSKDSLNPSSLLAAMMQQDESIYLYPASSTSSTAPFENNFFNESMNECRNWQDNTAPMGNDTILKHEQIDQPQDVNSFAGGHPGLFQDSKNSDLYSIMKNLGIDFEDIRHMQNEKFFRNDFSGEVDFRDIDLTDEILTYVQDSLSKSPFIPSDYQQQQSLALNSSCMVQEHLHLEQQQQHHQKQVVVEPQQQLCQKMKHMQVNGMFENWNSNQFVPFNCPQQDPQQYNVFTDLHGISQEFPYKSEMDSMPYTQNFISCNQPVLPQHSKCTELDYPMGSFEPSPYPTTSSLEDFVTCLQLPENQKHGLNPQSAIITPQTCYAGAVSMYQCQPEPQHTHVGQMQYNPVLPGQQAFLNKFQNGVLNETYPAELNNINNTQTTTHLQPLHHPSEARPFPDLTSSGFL

On to `Nc1cccc(S(=O)(=O)O)c1`, for which the Potency result in assay [1], in assay [3], in assay [4], in assay [6], in assay [8] and in assay [9] was “inactive” each time. The Potency entry in [10], in assay [11], in [13], in assay [14], in assay [15] and in [16] was “inactive” each time. The Potency entry in assay [17], in assay [19] and in [20] was “inactive” in each case. Also, the call in [2], in assay [5], in assay [7], in assay [12] and in [18] was inactive.
For `CCOC(=O)C(Br)c1ccccc1` (stereo not given), the Potency result in assay [1], in assay [3], in assay [4], in [6], in [8] and in [9] was “inactive” throughout. In addition, the Potency entry in [10], in [11], in assay [13], in assay [15], in assay [17] and in assay [19] was “inactive” throughout. Also, the Potency entry in assay [20] was “inactive”. The outcome in [2], in [5], in assay [7], in [12] and in assay [18] was inactive.
For `CC(C)(C)c1cccc(O)c1`, the Potency entry in assay [1], in assay [3], in assay [4], in [6], in [8] and in assay [9] was “inactive” throughout. Further, the Potency entry in [10], in assay [11], in assay [13], in assay [14], in [15] and in assay [16] was “inactive” each time. Besides, the Potency entry in assay [17] and in assay [20] was “inactive” in each case. Besides, the result in [2], in assay [5], in assay [7], in assay [12] and in [18] was inactive.
For `CC(C)S`, the Potency result in assay [1], in assay [3], in [4], in assay [6], in assay [8] and in assay [9] was “inactive” throughout. Also, the Potency entry in assay [10], in assay [11], in assay [13], in assay [14], in assay [15] and in [17] was “inactive” in each case. Further, the Potency result in assay [19] and in assay [20] was “inactive” throughout. The compound was classed as inactive in [2], in [5], in assay [7], in assay [12] and in assay [18].
Turning to `CCOC(=O)NCCC[Si](OCC)(OCC)OCC`, the Potency result in [1], in [3], in [4], in assay [6], in assay [8] and in assay [9] was “inactive” in each case. Besides, the Potency entry in assay [10], in assay [11], in [13], in assay [14], in [15] and in [16] was “inactive” each time. Further, the Potency result in [17], in assay [19] and in assay [20] was “inactive” each time. In addition, the compound was called inactive in assay [2], in assay [5], in assay [7], in assay [12] and in assay [18].
For the compound `CCCNC(C)(C)COC(=O)c1ccccc1`, the Potency entry in assay [1], in [3], in [4], in assay [6], in assay [8] and in assay [9] was “inactive” throughout. Besides, the Potency result in assay [10], in assay [11], in assay [14], in assay [15], in assay [16] and in assay [17] was “inactive” each time. Also, the Potency entry in [19] and in assay [20] was “inactive” in each case. In addition, the result in [2], in assay [5], in [7], in [12] and in assay [18] was inactive. Besides, the Potency in assay [13] was 338 nM (active).
Consider `CC(=O)N(CC(O)CN(C(C)=O)c1c(I)c(C(=O)NCC(O)CO)c(I)c(C(=O)NCC(O)CO)c1I)c1c(I)c(C(=O)NCC(O)CO)c(I)c(C(=O)NCC(O)CO)c1I` (stereo not given), for which the Potency result in assay [1], in assay [3], in [4], in assay [6], in assay [8] and in [9] was “inactive” each time. Besides, the Potency result in [10], in [11], in assay [13], in assay [14], in [16] and in [17] was “inactive” each time. Also, the Potency entry in assay [19] and in assay [20] was “inactive” throughout. In addition, the compound was called inactive in assay [2], in assay [5], in [7], in [12] and in assay [18].

The values are drawn from PubChem BioAssay (Tox21).
